Source: ChEMBL document CHEMBL3988442, “University of Dundee, Small-Polar-MMV Screening Library” (2021)
Hit rate of the full screen: of about 69,000 compounds, about 1,000 (1.4%) showed an effect of 50% or more. Many of the other results were omitted from the sample, so strong results are more common in it than they were.

Tested on: Leishmania donovani
Test: Leishmania intramacrophage assay
Format: functional, organism-based
Set-up: scale not given: in the data most compounds retested in dose-response had high values

| Compound | Percent Effect (30.3 µM, […]) [%] | Percent Effect (30 µM) [%] |
| --- | --- | --- |
| c1ccc(CN2CCC(CNc3ncnc4c3CCNCC4)CC2)cc1 | -23.91 |  |
| COCCNC(=O)c1c(-n2cnnn2)sc2c1CCCC2 | 53.45 |  |
| Cc1ccc(C(=O)N2Cc3c(CN(C)C)nn(C)c3C2)cc1C.O=C(O)C(F)(F)F | 35.58 |  |
| OCc1c(Cl)ncn1-c1ccccc1 | 61.75 |  |
| Cc1nn(C)c(C)c1S(=O)(=O)N(CC(N)=O)CC(C)C | -2.964 |  |
| Cc1csc(CN2CCC[C@]3(C[C@@H](OCC4CC4)CO3)C2)n1.O=C(O)C(F)(F)F | 2.266 |  |
| CN1CC[C@@H]2[C@@H](CO[C@H]2CNC(=O)c2nccn2C)C1.O=C(O)C(F)(F)F | 58.2 |  |
| FC1(F)CCN(Cc2cccnc2)CC12CCN(c1ccccc1)C2.O=C(O)C(F)(F)F.O=C(O)C(F)(F)F.O=C(O)C(F)(F)F (stereo unspecified) | 99.13 |  |
| Cc1nc(CNCc2cccc(OC34CCCN(CC3)C4)c2)n[nH]1 (stereo unspecified) | 36.42 |  |
| CCCc1nnnn1Cc1cn2c(C)cccc2n1 | 19.02 |  |
| OC(CNCCn1cccn1)c1cccc(Br)c1 (stereo unspecified) |  | 1.273 |
| CCc1nc(N)sc1C(=O)N1CCCC(COc2cccc(C)c2)C1 (stereo unspecified) | -12.25 |  |
| CCNc1ncc(-c2cc(-c3ccn(C)c3)nc(N)c2C#N)cn1 | -7.222 |  |
| CNS(=O)(=O)c1ccc(CNC(=O)N(C)CC(O)COC)cc1 (stereo unspecified) | 11.97 |  |
| CN1CCC(c2nnc3ccc(C(=O)N4CCCCC4)cn23)C1.O=C(O)C(F)(F)F (stereo unspecified) | 20.31 |  |
| Cc1csc2c(N3CCC(NCCc4ccnn4C)CC3)ncnc12 | 17.37 |  |
| O=C(CO)N1CCC(c2ccnc(Nc3cc(C(F)(F)F)ccn3)n2)C1 (stereo unspecified) | 30.85 |  |
| CCOC(=O)C1(Cc2ccccc2-c2ccccc2OC)CCNCC1.Cl | 51.68 |  |
| CSc1nc2cc(C)n(CC(=O)N3CCCC3)c2c(=O)n1CC(C)C | 6.672 |  |
| CCC(C)Oc1ccc(CNCCc2c[nH]cn2)cc1Cl (stereo unspecified) | 99.79 |  |
| O=C([C@@H]1CCCO1)N1CCOCC2(CCN(Cc3cccnc3)C2)C1 (stereo partly specified) | 28.44 |  |
| CO[C@H]1[C@@H]2CC[C@H]1CN(c1nc(C)nc3ccsc13)C2 | 34.92 |  |
| COc1cccc(Nc2nc(C3CCCNC3)c3sc(C)c(C)n23)c1.Cl (stereo unspecified) | 20.11 |  |
| O=C(O)c1cnc(OCC2CC2)c(Br)c1 | 4.629 |  |
| CNS(=O)(=O)c1ccc(CNC(=O)N(C)CC(C)C)cc1 | 72.03 |  |
| Cn1ccc(NC(=O)Cc2ccccc2F)n1 | -10.05 |  |

| Compound | Percent Effect (30.3 µM, […]) [%] | Percent Effect (30 µM) [%] |
| --- | --- | --- |
| COc1cccc(Nc2nc(C3CCNCC3)c3ccccn23)c1.Cl | -2.973 |  |
| Cc1nc(COC(=O)c2cccc3c2OCCO3)no1 | 59.03 |  |
| CCCOCCn1ncc(N2CCc3ccccc3C2)cc1=O | -24.62 |  |
| O=C(c1cccnc1)N1CCC2(CC1)CCN(Cc1ccccn1)C2=O | 28.38 |  |
| CCC(OC)C(=O)NCc1cc2n(n1)CCCN(C1CCCCC1)C2 (stereo unspecified) | 1.469 |  |
| CCSc1ccc(C(=O)N2CCCC2C(=O)N2CCOCC2)cn1 (stereo unspecified) | -29.5 |  |
| CC(C)(C)NC(=O)C1CSCN1S(=O)(=O)c1ccccc1F (stereo unspecified) | -3.758 |  |
| CCCc1noc(C2CC(=O)N(Cc3ccccc3)C2)n1 (stereo unspecified) | 62.8 |  |
| CN(C)CC1(O)CCCN(c2nc(-c3ccccc3)no2)CC1 (stereo unspecified) | 31.64 |  |
| O=C(O)C(F)(F)F.O=C1CC2(CCCCN2CC2CC2)CN1c1ccccc1 (stereo unspecified) | 20.41 |  |
| Cc1cc(N2CCC(NCCOc3ccccc3)CC2)nc(C)n1 | 53.39 |  |
| O=S(=O)(c1ccccc1)N1CCC2(CCCN2Cc2ccc(Cl)cc2)C1 (stereo unspecified) | 36.08 |  |
| Cc1cc(C)n(CC(C)Nc2ncnc3c2CCNC3)n1 (stereo unspecified) | -4.806 |  |
| CCc1nnc2n1CCN(C(=O)c1ccc(-c3ccco3)[nH]c1=O)C2 |  | 4.718 |
| Cn1ccnc1SCCNC1CCN(c2nc3ccccc3s2)CC1 | 43.39 |  |
| CCn1nccc1CN(C)C(=O)Cn1cc2c(n1)c(C)nn2CC | 72.98 |  |
| c1ccc(Oc2cccc(OC34CCCN(CC3)C4)c2)cc1 (stereo unspecified) | 65.6 |  |
| CCCc1noc(C2CC(=O)N(CCN(C)C)C2)n1 (stereo unspecified) | 24.39 |  |
| CCCC(C(=O)NC1CCN(S(C)(=O)=O)CC1)n1cccc1 (stereo unspecified) | 18.03 |  |
| Cc1ccccc1CCC1CCCN(C(=O)Cc2cc(=O)[nH]c(N)n2)C1 (stereo unspecified) | -48.51 |  |
| COc1ccc(F)cc1C(C(=O)O)N1CCCN(C2CCCC2)CC1 (stereo unspecified) | 27.32 |  |
| O=C(COCCOc1ccccc1)NC1CCN(c2ncccn2)CC1 | 21.86 |  |
| CCC(C)Oc1ccc(CNCCNS(C)(=O)=O)cc1Cl (stereo unspecified) | 32.76 |  |
| O=C(c1ccc(-c2ccccc2)[nH]c1=O)N1CCN(C2CC2)CC1 | 25.14 |  |
| COc1cc2nc(NCc3cc(C)on3)nc(N)c2cc1OC | -3.382 |  |
